SMILES strings stand for the structures. Records with an inconclusive call do not appear. The source made the active and inactive calls. Rule for the calls, unless noted: active = hit-call score of the fitted dose curve at least 0.9, where 1 is the maximum; inactive = score below 0.9.

Sequence of Cellular tumor antigen p53 (Homo sapiens) (P04637 whole entry, looked up): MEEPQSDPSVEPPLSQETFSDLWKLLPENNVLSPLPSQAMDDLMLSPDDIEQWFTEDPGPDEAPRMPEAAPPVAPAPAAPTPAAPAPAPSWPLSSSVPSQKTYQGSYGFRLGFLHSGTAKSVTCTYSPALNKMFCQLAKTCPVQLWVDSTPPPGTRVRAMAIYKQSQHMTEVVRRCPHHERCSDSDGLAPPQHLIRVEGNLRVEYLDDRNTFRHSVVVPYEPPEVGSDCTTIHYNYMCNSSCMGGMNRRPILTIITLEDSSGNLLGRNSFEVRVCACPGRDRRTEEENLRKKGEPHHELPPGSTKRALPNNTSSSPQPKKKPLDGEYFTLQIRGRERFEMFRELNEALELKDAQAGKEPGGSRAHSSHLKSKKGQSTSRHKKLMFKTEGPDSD
Sequence of human Peroxisome Proliferator-activated Receptor delta (PPARd), PPARD (gene 5467) (Q03181 whole entry, looked up): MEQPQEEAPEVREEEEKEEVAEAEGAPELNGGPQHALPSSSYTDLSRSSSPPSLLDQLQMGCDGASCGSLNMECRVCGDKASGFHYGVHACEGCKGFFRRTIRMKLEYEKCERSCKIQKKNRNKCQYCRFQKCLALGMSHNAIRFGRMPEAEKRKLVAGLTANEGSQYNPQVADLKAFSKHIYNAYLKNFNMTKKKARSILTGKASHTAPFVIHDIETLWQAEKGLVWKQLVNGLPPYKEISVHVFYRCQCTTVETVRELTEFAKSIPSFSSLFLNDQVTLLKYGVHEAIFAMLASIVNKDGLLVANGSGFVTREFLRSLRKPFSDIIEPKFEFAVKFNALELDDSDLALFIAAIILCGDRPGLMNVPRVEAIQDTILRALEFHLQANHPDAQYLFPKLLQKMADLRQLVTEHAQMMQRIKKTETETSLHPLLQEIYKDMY

The target in the first assay is Cellular tumor antigen p53 (Homo sapiens) (UniProt P04637). Nature of the assay: ATG_p53_CIS: Attagene CIS-FACTORIAL HepG2 Assay for human p53 Transcription Factor (AID 2282994). Particulars: HepG2 p53 cis-element reporter, Attagene mRNA; actives raise or lower the signal. The method, boiled down:
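Read-out: reporter mRNA by RT-PCR plus capillary electrophoresis with fluorescence detection. Human HepG2 liver cells carried transfected multi-reporter cis-element constructs, dosed 24 h. Gain or loss of signal fitted bidirectionally against DMSO control.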
Regarding `O=C1c2c(O)ccc(Nc3ccc(CCO)cc3)c2C(=O)c2c([N+](=O)[O-])ccc(O)c21`, the call was inactive.

Turning to `CC(=O)CCC(C)C`, the result was inactive.

In the case of `O=c1[nH]cccc1O`, the outcome was inactive.

Take `CCOCN(C(=O)CS(=O)(=O)O)c1c(C)cccc1CC`: the compound was called inactive.

`c1ccc(C[P+](c2ccccc2)(c2ccccc2)c2ccccc2)cc1`: the result was inactive.

Turning to `CCc1ccc(C)nc1`, the outcome was inactive.

Consider `Nc1c(Br)cc([N+](=O)[O-])cc1Br`, for which the compound was called inactive.

As to `CC(=O)c1ccccc1N`, the compound was called inactive.

For `OCC1CCCO1` (stereo not given), the outcome was inactive.

`CCCCCCCC/C=C\CCCCCCCC(=O)OCC(O)CO` (stereo not given): the compound was called inactive.

Consider `Cc1ccc([N+](=O)[O-])c(C)c1`, for which the call was inactive.

For the compound `Brc1nc2ccccc2s1`, the compound was called inactive.

Regarding `O=C1c2ccccc2C(=O)c2c(Cl)cccc21`, the compound was called inactive.

On to `OCCCCC(F)(F)C(F)(F)C(F)(F)C(F)(F)F`, for which the compound was classed as inactive.

Take `C[Si](C)O[Si](C)C`: the result was inactive.

With `CCC/C=C/CO`, the compound was classed as inactive.

For `CC(=O)C=O`, the call was inactive.

Take `CCCCOC(=O)[C@H](C)O`: the result was inactive.

Read-out in the next assay: not listed separately
Nature of the assay: BSK_3C_TissueFactor: BioMAP Diversity Plus: 3C Assay for Tissue Factor Biomarker Activity (AID 2282997). As to conditions: BioMAP 3C HUVEC, tissue factor biomarker readout; actives raise or lower the signal. A digest of the protocol: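 HUVEC, 3C system, 24 h post-dose; Tissue Factor by ELISA; bidirectional fit vs DMSO baseline.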
In the case of `O=S(=O)(O)CCC(F)(F)C(F)(F)C(F)(F)C(F)(F)F`, the outcome was inactive.

Turning to `C[C@]12CC[C@H]3C(=CCc4cc(O)ccc43)[C@@H]1CCC2=O`, the result was inactive.

The term AC50 denotes the concentration giving half of the maximal activity seen. Turning to `O=C1c2c(O)ccc(Nc3ccc(CCO)cc3)c2C(=O)c2c([N+](=O)[O-])ccc(O)c21`, the AC50 is 0.7 µM (active).

On to `Brc1nc2ccccc2s1`, for which the result was inactive.

`OCCCCC(F)(F)C(F)(F)C(F)(F)C(F)(F)F`: the result was inactive.

Read-out in the next assay: not listed separately
Nature of the assay: BSK_3C_uPAR: BioMAP Diversity Plus: 3C Assay for Urokinase-type plasminogen activator receptor (uPAR) Biomarker Activity (AID 2282998). As to conditions: BioMAP 3C HUVEC, uPAR biomarker ELISA; actives raise or lower the signal. The method, boiled down:
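Human umbilical vein endothelial primary cells were exposed to test chemical for 24 h. Cell-surface uPAR was then quantified by ELISA, and responses were fitted bidirectionally against DMSO as negative control and baseline.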
For orientation: In an ELISA, binding on a coated surface is turned into a signal by an enzyme label.
As to `O=S(=O)(O)CCC(F)(F)C(F)(F)C(F)(F)C(F)(F)F`, the outcome was inactive.

With `O=C1c2c(O)ccc(Nc3ccc(CCO)cc3)c2C(=O)c2c([N+](=O)[O-])ccc(O)c21`, the AC50 was 4.7 µM (active).

With `Brc1nc2ccccc2s1`, the outcome was inactive.

Take `OCCCCC(F)(F)C(F)(F)C(F)(F)C(F)(F)F`: the outcome was inactive.

Read-out in a further assay: not listed separately
Nature of the assay: BSK_3C_VCAM1: BioMAP Diversity Plus: 3C Assay for Vascular cell adhesion molecule 1 (VCAM1) Biomarker Activity (AID 2282999). As to conditions: BioMAP 3C HUVEC, VCAM1 ELISA, cytokine-stimulated; actives raise or lower the signal. A digest of the protocol: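 Vascular primary endothelium (human umbilical vein) was exposed to chemicals and assayed 24 h later. VCAM-1 levels came from ELISA, with DMSO serving as baseline for bidirectional fitting.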
For the compound `O=S(=O)(O)CCC(F)(F)C(F)(F)C(F)(F)C(F)(F)F`, the result was inactive.

With `C[C@]12CC[C@H]3C(=CCc4cc(O)ccc43)[C@@H]1CCC2=O`, the outcome was inactive.

Turning to `O=C1c2c(O)ccc(Nc3ccc(CCO)cc3)c2C(=O)c2c([N+](=O)[O-])ccc(O)c21`, the AC50 was 23.2 µM (active).

`Brc1nc2ccccc2s1`: the outcome was inactive.

Regarding `OCCCCC(F)(F)C(F)(F)C(F)(F)C(F)(F)F`, the outcome was inactive.

Read-out in the next assay: not listed separately
Nature of the assay: BSK_4H_Eotaxin3: BioMAP Diversity Plus: 4H Assay for Eotaxin 3 Biomarker Activity (AID 2283000).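 For outcome: CCL26 protein level quantified by ELISA in parallel with SRB cytotoxicity check.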 Particulars: primary human endothelial cells (HUVEC); actives raise or lower the signal. A digest of the protocol:
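Readout is Eotaxin-3 (CCL26) level by ELISA in primary human umbilical vein endothelial cells harvested 24 h after chemical exposure; activity fitted in both directions against DMSO control.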
Turning to `O=S(=O)(O)CCC(F)(F)C(F)(F)C(F)(F)C(F)(F)F`, the result was inactive.

As for `C[C@]12CC[C@H]3C(=CCc4cc(O)ccc43)[C@@H]1CCC2=O`, the result was inactive.

With `O=C1c2c(O)ccc(Nc3ccc(CCO)cc3)c2C(=O)c2c([N+](=O)[O-])ccc(O)c21`, the AC50 is 9.19 µM (active).

On to `Brc1nc2ccccc2s1`, for which the outcome was inactive.

For `OCCCCC(F)(F)C(F)(F)C(F)(F)C(F)(F)F`, the outcome was inactive.

In another assay the target is human Peroxisome Proliferator-activated Receptor alpha (PPARa), PPARA (gene 5465) (UniProt Q07869). Nature of the assay: ATG_PPARa_TRANS: Attagene TRANS-FACTORIAL HepG2 Assay for human Peroxisome Proliferator-activated Receptor alpha (PPARa) (AID 2283001; active = hit-call score of the fitted dose curve at least 0.9, where 1 is the maximum).
Sequence of human Peroxisome Proliferator-activated Receptor alpha (PPARa), PPARA (gene 5465) (Q07869 whole entry, looked up): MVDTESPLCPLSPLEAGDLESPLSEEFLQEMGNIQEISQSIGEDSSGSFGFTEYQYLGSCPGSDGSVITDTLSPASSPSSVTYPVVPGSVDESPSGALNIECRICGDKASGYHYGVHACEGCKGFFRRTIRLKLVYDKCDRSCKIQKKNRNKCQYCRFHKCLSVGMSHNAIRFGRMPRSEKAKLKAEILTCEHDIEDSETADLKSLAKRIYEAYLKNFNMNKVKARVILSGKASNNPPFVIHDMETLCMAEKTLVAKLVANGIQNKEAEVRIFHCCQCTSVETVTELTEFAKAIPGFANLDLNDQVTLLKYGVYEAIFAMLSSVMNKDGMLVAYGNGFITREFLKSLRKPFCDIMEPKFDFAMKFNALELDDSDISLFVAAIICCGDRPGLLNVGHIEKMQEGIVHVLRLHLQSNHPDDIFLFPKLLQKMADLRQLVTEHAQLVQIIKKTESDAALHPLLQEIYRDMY
Conditions: not given
A digest of the protocol:
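Cells (HepG2) are transfected with multiple reporter transcription units, exposed to chemical for 24 h, then total RNA is reverse-transcribed and amplified. Labelled products are quantified by capillary electrophoresis; induction is referenced to DMSO.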
Take `CCCCCCCCCCCCCC[P+](CCCC)(CCCC)CCCC`: the result was inactive.

For `C[C@]12CC[C@H]3C(=CCc4cc(O)ccc43)[C@@H]1CCC2=O`, the compound was called inactive.

For the compound `N#Cc1ccccc1O`, the call was inactive.

In the case of `CN(N=O)C(=O)N[C@@H]1[C@@H](O)[C@H](O)[C@@H](CO)O[C@@H]1O`, the call was inactive.

With `Cc1ccc([N+](=O)[O-])c(C)c1`, the compound was classed as inactive.

Consider `Brc1nc2ccccc2s1`, for which the call was inactive.

Consider `OCCCCC(F)(F)C(F)(F)C(F)(F)C(F)(F)F`, for which the compound was classed as inactive.

A further assay concerns the target human Peroxisome Proliferator-activated Receptor delta (PPARd), PPARD (gene 5467) (UniProt Q03181). Nature of the assay: ATG_PPARd_TRANS: Attagene TRANS-FACTORIAL HepG2 Assay for human Peroxisome Proliferator-activated Receptor delta (PPARd) (AID 2283002; active = hit-call score of the fitted dose curve at least 0.9, where 1 is the maximum).
Conditions: not given
A digest of the protocol: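 Measured quantity: GAL4-UAS reporter transcript induction in HepG2 after 24 h chemical dosing, with NR-Gal4 chimeras supplied by transient transfection. Detection by RT-PCR and capillary electrophoresis; upward fit against DMSO.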
For the compound `CCOC(=O)C1CC(=O)C(=C(O)C2CC2)C(=O)C1` (stereo not given), the result was inactive.

In the case of `CCCCCC/C=C/CCCCCCCC(=O)O`, the compound was classed as inactive.

Consider `CCCCCCCCCCCCCC[P+](CCCC)(CCCC)CCCC`, for which the call was inactive.

As to `CCc1cc(Cc2cc(CC)c(N)c(CC)c2)cc(CC)c1N`, the call was inactive.

On to `O=C1OC(=O)c2ccc3c4c(ccc1c24)C(=O)OC3=O`, for which the compound was called inactive.

On to `Cc1ccc(O)cn1`, for which the outcome was inactive.

In the case of `CCOC(OCC)OCC`, the result was inactive.

Consider `O=S(=O)(O)CCC(F)(F)C(F)(F)C(F)(F)C(F)(F)F`, for which the outcome was inactive.

With `C[C@]12CC[C@H]3C(=CCc4cc(O)ccc43)[C@@H]1CCC2=O`, the outcome was inactive.

Consider `CCCCC(CC)COC(=O)c1ccc(N(C)C)cc1` (stereo not given), for which the compound was called inactive.

In the case of `CN(C)C(C)(C)CO`, the compound was called inactive.

Take `O=S(=O)(O)c1ccc(Cl)cc1`: the result was inactive.

On to `N#Cc1ccccc1O`, for which the result was inactive.

Consider `CN(N=O)C(=O)N[C@@H]1[C@@H](O)[C@H](O)[C@@H](CO)O[C@@H]1O`, for which the result was inactive.

For the compound `O=C1c2c(O)ccc(Nc3ccc(CCO)cc3)c2C(=O)c2c([N+](=O)[O-])ccc(O)c21`, the call was inactive.

For `Nc1c(Br)cc([N+](=O)[O-])cc1Br`, the compound was called inactive.

Turning to `CC(=O)c1ccccc1N`, the call was inactive.

With `OCC1CCCO1` (stereo not given), the call was inactive.

On to `CCCCCCCC/C=C\CCCCCCCC(=O)OCC(O)CO` (stereo not given), for which the outcome was inactive.

Take `Cc1ccc([N+](=O)[O-])c(C)c1`: the compound was classed as inactive.

For the compound `Brc1nc2ccccc2s1`, the outcome was inactive.

As for `O=C1c2ccccc2C(=O)c2c(Cl)cccc21`, the outcome was inactive.

In the case of `OCCCCC(F)(F)C(F)(F)C(F)(F)C(F)(F)F`, the compound was called inactive.

On to `C[Si](C)O[Si](C)C`, for which the compound was called inactive.

With `CCC/C=C/CO`, the compound was called inactive.

With `CCCCOC(=O)[C@H](C)O`, the call was inactive.

Read-out in another assay: Intercellular Adhesion Molecule 1 (ICAM1), ICAM1 (gene 3383)
Nature of the assay: BSK_3C_ICAM1: BioMAP Diversity Plus: 3C Assay for Intercellular Adhesion Molecule 1 (ICAM1) Biomarker Activity (AID 2283003). Particulars: primary human endothelial cells (HUVEC); actives raise or lower the signal. A digest of the protocol:
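ELISA readout of ICAM1 in human umbilical vein endothelial cells in the 3C system, taken 24 h post-dose. Gain or loss of signal versus DMSO was fitted in both directions, with SRB total-protein staining run in parallel.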
For the compound `O=S(=O)(O)CCC(F)(F)C(F)(F)C(F)(F)C(F)(F)F`, the outcome was inactive.

As to `C[C@]12CC[C@H]3C(=CCc4cc(O)ccc43)[C@@H]1CCC2=O`, the result was inactive.

As to `O=C1c2c(O)ccc(Nc3ccc(CCO)cc3)c2C(=O)c2c([N+](=O)[O-])ccc(O)c21`, the half-maximal activity concentration (AC50) is 20 µM (active).

Turning to `Brc1nc2ccccc2s1`, the outcome was inactive.

For `OCCCCC(F)(F)C(F)(F)C(F)(F)C(F)(F)F`, the outcome was inactive.
